Where a name gives a salt, the structure may show the parent alone. ± gives the standard deviation of the averaged measurements.
Tested on: Klebsiella pneumoniae KPC-119
Test: percent growth inhibition of drug + antibiotic vs DMSO control; higher = more growth inhibition
Conditions: antibiotic (0.125x MIC): gentamicin; 20 µM

Row | SMILES | percent growth inhibition
1 | CC(=O)OC[C@H]1O[C@@H]([S-])[C@H](OC(C)=O)[C@@H](OC(C)=O)[C@@H]1OC(C)=O.CCP(CC)CC.[Au+] [Auranofin] | 99.78 ± 0.2%
2 | CN(C)c1ccc(O)c2c1C[C@H]1C[C@H]3[C@H](N(C)C)C(O)=C(C(N)=O)C(=O)[C@@]3(O)C(O)=C1C2=O [Minocycline hydrochloride] | 95.3 ± 1.8%
3 | CO[C@H]1/C=C/O[C@@]2(C)Oc3c(C)c(O)c4c(c3C2=O)C2=NC3(CCN(CC(C)C)CC3)NC2=C(NC(=O)/C(C)=C\C=C\[C@H](C)[C@H](O)[C@@H](C)[C@@H](O)[C@@H](C)[C@H](OC(C)=O)[C@@H]1C)C4=O [Rifabutin] | 99.4 ± 0.45%
4 | O=C1OCCN1/N=C/c1ccc([N+](=O)[O-])o1 [Furazolidone] | 99.78 ± 0.13%
5 | CN[C@@H]1[C@@H](O[C@H]2O[C@H](CO)[C@@H](N)[C@H](O)[C@H]2O)OC2C[C@@H](N)[C@@H](O[C@H]3[C@H](O)[C@@H](O)[C@H](N)C[C@@H]3N)OC2[C@@H]1O (stereo not given in full) [Apramycin] | 99.968 ± 0.004%
6 | O=C(O)c1cn(-c2ccc(F)cc2)c2cc(N3CCNCC3)c(F)cc2c1=O [Sarafloxacin] | 99.82 ± 0.22%

Same assay, conditions: antibiotic (0.125x MIC): meropenem; 7 µM

Row | SMILES | percent growth inhibition
7 | CC(=O)OC[C@H]1O[C@@H]([S-])[C@H](OC(C)=O)[C@@H](OC(C)=O)[C@@H]1OC(C)=O.CCP(CC)CC.[Au+] [Auranofin] | 98.3 ± 1.4%
8 | O=C(O)c1cn(-c2ccc(F)cc2)c2cc(N3CCNCC3)c(F)cc2c1=O [Sarafloxacin] | 99.613 ± 0.042%
9 | O=c1[nH]c(=O)n([C@H]2C[C@H](O)[C@@H](CO)O2)cc1F [Floxuridine] | 89.6 ± 10%

Same assay, conditions: antibiotic (0.125x MIC): meropenem; 20 µM

Row | SMILES | percent growth inhibition
10 | CC(=O)OC[C@H]1O[C@@H]([S-])[C@H](OC(C)=O)[C@@H](OC(C)=O)[C@@H]1OC(C)=O.CCP(CC)CC.[Au+] [Auranofin] | 99.5 ± 0.13%
11 | CO[C@H]1/C=C/O[C@@]2(C)Oc3c(C)c(O)c4c(c3C2=O)C2=NC3(CCN(CC(C)C)CC3)NC2=C(NC(=O)/C(C)=C\C=C\[C@H](C)[C@H](O)[C@@H](C)[C@@H](O)[C@@H](C)[C@H](OC(C)=O)[C@@H]1C)C4=O [Rifabutin] | 99.645 ± 0.017%
12 | O=C(O)c1cn(-c2ccc(F)cc2)c2cc(N3CCNCC3)c(F)cc2c1=O [Sarafloxacin] | 83.6 ± 19%
13 | O=c1[nH]c(=O)n([C@H]2C[C@H](O)[C@@H](CO)O2)cc1F [Floxuridine] | 98.5 ± 1.4%

Tested on: Klebsiella pneumoniae NCTC-13439
Test: as above
Conditions: antibiotic (0.125x MIC): ciprofloxacin; 7 µM

Row | SMILES | percent growth inhibition
14 | CC(=O)OC[C@H]1O[C@@H]([S-])[C@H](OC(C)=O)[C@@H](OC(C)=O)[C@@H]1OC(C)=O.CCP(CC)CC.[Au+] [Auranofin] | 10.8 ± 5.5%
15 | CO[C@H]1/C=C/O[C@@]2(C)Oc3c(C)c(O)c4c(c3C2=O)C2=NC3(CCN(CC(C)C)CC3)NC2=C(NC(=O)/C(C)=C\C=C\[C@H](C)[C@H](O)[C@@H](C)[C@@H](O)[C@@H](C)[C@H](OC(C)=O)[C@@H]1C)C4=O [Rifabutin] | 21.5 ± 7.5%
16 | O=C1OCCN1/N=C/c1ccc([N+](=O)[O-])o1 [Furazolidone] | 17 ± 1.2%
17 | O=C(O)c1cn(-c2ccc(F)cc2)c2cc(N3CCNCC3)c(F)cc2c1=O [Sarafloxacin] | 59.24 ± 0.15%
18 | CO[C@H]1/C=C/O[C@@]2(C)Oc3c(C)c(O)c4c(O)c(c5c(nc6cc(C)ccn65)c4c3C2=O)NC(=O)/C(C)=C\C=C\[C@H](C)[C@H](O)[C@@H](C)[C@@H](O)[C@@H](C)[C@H](OC(C)=O)[C@@H]1C [Rifaximin] | -1.2 ± 3.8%
19 | CC[C@H]1OC(=O)[C@H](C)[C@@H](O[C@H]2C[C@@](C)(OC)[C@@H](O)[C@H](C)O2)[C@H](C)[C@@H](O[C@@H]2O[C@H](C)C[C@H](N(C)C)[C@H]2O)[C@](C)(O)C[C@@H](C)CN(C)[C@H](C)[C@@H](O)[C@]1(C)O [Azithromycin] | 44.5 ± 5.6%
20 | O=c1[nH]c(=O)n([C@H]2C[C@H](O)[C@@H](CO)O2)cc1F [Floxuridine] | 64.6 ± 15%

Same assay, conditions: antibiotic (0.125x MIC): ciprofloxacin; 20 µM

Row | SMILES | percent growth inhibition
21 | O=C1OCCN1/N=C/c1ccc([N+](=O)[O-])o1 [Furazolidone] | 99.97 ± 0.19%
22 | O=C(O)c1cn(-c2ccc(F)cc2)c2cc(N3CCNCC3)c(F)cc2c1=O [Sarafloxacin] | 99.59 ± 0.23%
23 | CO[C@H]1/C=C/O[C@@]2(C)Oc3c(C)c(O)c4c(O)c(c5c(nc6cc(C)ccn65)c4c3C2=O)NC(=O)/C(C)=C\C=C\[C@H](C)[C@H](O)[C@@H](C)[C@@H](O)[C@@H](C)[C@H](OC(C)=O)[C@@H]1C [Rifaximin] | 50.5 ± 1.9%
24 | CC[C@H]1OC(=O)[C@H](C)[C@@H](O[C@H]2C[C@@](C)(OC)[C@@H](O)[C@H](C)O2)[C@H](C)[C@@H](O[C@@H]2O[C@H](C)C[C@H](N(C)C)[C@H]2O)[C@](C)(O)C[C@@H](C)CN(C)[C@H](C)[C@@H](O)[C@]1(C)O [Azithromycin] | 99.666 ± 0.042%
25 | O=c1[nH]c(=O)n([C@H]2C[C@H](O)[C@@H](CO)O2)cc1F [Floxuridine] | 99.05 ± 0.42%
